# Experimental data published in PubChem BioAssay (NCI).
# Values joined by “and” are separate entries in the source; they are usually repeats but may differ in a detail not shown here. Equal values may be shown once. The panel holds about 79,000 compounds, 15% with a hit somewhere; the sample as a whole holds those more often. Some compounds were tested as several samples or in several runs, with calls that do not always agree. Active and inactive are the calls of the source. Rule as the data show it: active = growth inhibition above about 70%; inactive = the rest.
# How the values were obtained:
# [1] = NCI Yeast Anticancer Drug Screen. Data for the rad50 strain (AID 155);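 also: 0% = growth of vehicle-only cultures of the same strain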; conditions: S. cerevisiae rad50 strain growth inhibition, stronger effect = higher value
# Procedure, shortened: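 Readout: growth inhibition relative to vehicle-treated cultures. Compound exposure was carried out in a genetically defined yeast strain deficient in DNA damage repair.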
# [2] = NCI Yeast Anticancer Drug Screen. Data for the mec2-1 strain (AID 157); conditions: S. cerevisiae mec2-1 strain, stronger effect = higher value
# Procedure, shortened: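 Readout is yeast growth inhibition, normalised to vehicle-treated controls, in the mec2-1 strain exposed to compound.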
# [3] = NCI Yeast Anticancer Drug Screen. Data for the sgs1 mgt1 strain (AID 161);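 also: 0% = growth of cultures given vehicle only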; conditions: S. cerevisiae sgs1 mgt1 strain, stronger effect = higher value
# Procedure, shortened: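 Yeast cells carrying a defined DNA-repair defect were exposed to test compounds. Growth inhibition was measured relative to vehicle-treated controls.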
# [4] = NCI Yeast Anticancer Drug Screen. Data for the cln2 rad14 strain (AID 165);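 also: 0% = growth equal to vehicle treated cultures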; conditions: S. cerevisiae cln2 rad14 strain, stronger effect = higher value
# Procedure, shortened: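 Relative to vehicle controls, growth inhibition of compound-treated cln2 rad14 yeast was recorded.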
# [5] = NCI Yeast Anticancer Drug Screen. Data for the bub3 strain (AID 167); conditions: S. cerevisiae bub3 mutant strain, stronger effect = higher value
# Procedure, shortened: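 Readout: yeast growth inhibition, expressed relative to vehicle-only wells. The test organism is a mutant strain from a panel with lesions in DNA repair or checkpoint genes.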
# [6] = NCI Yeast Anticancer Drug Screen. Data for the mlh1 rad18 strain (AID 175); conditions: S. cerevisiae mlh1 rad18 strain growth inhibition, stronger effect = higher value
# Procedure, shortened: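 Test agents were incubated with a yeast strain of defined genotype (DNA damage repair defect). Inhibition of growth was derived by comparison with vehicle-exposed cultures.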
# [7] = NCI Yeast Anticancer Drug Screen. Data for the mgt1 strain (AID 153); conditions: S. cerevisiae mgt1 mutant growth inhibition, stronger effect = higher value
# Procedure, shortened: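 Genetically defined yeast (mgt1) treated with compound; inhibition of growth expressed against vehicle-treated controls.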
# [8] = NCI Yeast Anticancer Drug Screen. Data for the rad14 strain (AID 159);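 also: 0% = growth of vehicle-treated control cultures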; conditions: S. cerevisiae rad14 strain growth inhibition, stronger effect = higher value
# Procedure, shortened: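 Growth inhibition vs vehicle controls; genetically altered yeast strain (DNA damage repair defect) treated with test compounds.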
# [9] = NCI Yeast Anticancer Drug Screen. Data for the CLN2oe strain (AID 163);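 also: 0% = growth of vehicle-only control cultures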; conditions: S. cerevisiae CLN2oe strain, stronger effect = higher value
# Procedure, shortened: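 Values reflect how much compound exposure reduced yeast growth, referenced to vehicle-exposed cells. Assay organism is a strain with a defined genetic change affecting cell-cycle control.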
# [10] = NCI Yeast Anticancer Drug Screen. Data for the wt2 strain (AID 169);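 also: 0% = growth of vehicle-treated yeast cultures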; conditions: S. cerevisiae wt2 strain growth inhibition, stronger effect = higher value
# Procedure, shortened: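 Values express reduction in yeast growth under compound treatment, referenced to vehicle-treated cells.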
# [11] = NCI Yeast Anticancer Drug Screen. Data for the mlh1 strain (AID 171);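 also: 0% = growth of vehicle-treated control cultures of the same strain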; conditions: S. cerevisiae mlh1 strain growth inhibition, stronger effect = higher value
# Procedure, shortened: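 Steps: expose the defined-mutant yeast strain to compound; expose a parallel culture to vehicle; measure growth; express compound effect as inhibition relative to the vehicle culture.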
# [12] = NCI Yeast Anticancer Drug Screen. Data for the sgs1 strain (AID 173);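 also: 0% = growth of vehicle-only control cultures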; conditions: S. cerevisiae sgs1 mutant, stronger effect = higher value
# Procedure, shortened: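 Treat defined-mutant yeast with compound; measure growth; calculate inhibition relative to vehicle-treated cells.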
# [13] = NCI Yeast Anticancer Drug Screen. Data for the rad18 strain (AID 177); conditions: S. cerevisiae rad18 mutant growth inhibition, stronger effect = higher value
# Procedure, shortened: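 A genetically defined yeast mutant impaired in DNA damage repair was treated with test compounds, then its growth was measured against cultures receiving vehicle alone.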
# [14] = at 5.0 µM (retest, dose inferred, filed as 0.5)
# [15] = at 50.0 µM (retest, dose inferred, filed as 5.0)
smiles,measurement,setting,value
CCN(CC)CC.CCOc1ccc(NC(=O)N=C=[N-])cc1.[CH-]1CCCCC1.[CH-]1CCCCC1.[CH-]1CCCCC1.[Cl-].[Sn+4],growth inhibition,[1]; [14],99% (active)
same,growth inhibition,[1]; [15],99% (active)
same,growth inhibition,[1]; at 50.0 µM,87.2% (active)
same,growth inhibition,[2]; [14],100% (active)
same,growth inhibition,[2]; [15],99% (active)
same,growth inhibition,[2]; at 50.0 µM,88.4% (active)
same,growth inhibition,[3]; [14],99% (active)
same,growth inhibition,[3]; [15],99% (active)
same,growth inhibition,[3]; at 50.0 µM,90.2% (active)
same,growth inhibition,[4]; [14],99% (active)
same,growth inhibition,[4]; [15],99% (active)
same,growth inhibition,[4]; at 50.0 µM,89.5% (active)
same,growth inhibition,[5]; [14],99% (active)
same,growth inhibition,[5]; [15],99% (active)
same,growth inhibition,[5]; at 50.0 µM,89.2% (active)
same,growth inhibition,[6]; [14],99% (active)
same,growth inhibition,[6]; [15],99% (active)
CSC(=Nc1ccccc1)N(c1ccccc1)c1nc(=[N+](C)C)ss1,growth inhibition,[7]; at 1.2 µM,2% (inactive)
same,growth inhibition,[7]; at 3.7 µM,7% (inactive)
same,growth inhibition,[7]; at 11.0 µM,84% (active)
same,growth inhibition,[7]; at 33.0 µM,98% (active)
same,growth inhibition,[7]; at 100.0 µM,99% (active)
same,growth inhibition,[1]; at 1.2 µM,3% (inactive)
same,growth inhibition,[1]; at 3.7 µM,13% (inactive)
same,growth inhibition,[1]; [14],56% (inactive)
same,growth inhibition,[1]; at 11.0 µM,93% (active)
same,growth inhibition,[1]; at 33.0 µM,98% (active)
same,growth inhibition,[1]; [15],99% (active)
same,growth inhibition,[1]; at 50.0 µM,98.4% (active)
same,growth inhibition,[1]; at 100.0 µM,99% (active)
same,growth inhibition,[2]; at 1.2 µM,2% (inactive)
same,growth inhibition,[2]; at 3.7 µM,9% (inactive)
same,growth inhibition,[2]; [14],26% (inactive)
same,growth inhibition,[2]; at 11.0 µM,80% (active)
same,growth inhibition,[2]; at 33.0 µM,97% (active)
same,growth inhibition,[2]; [15],99% (active)
same,growth inhibition,[2]; at 50.0 µM,99.3% (active)
same,growth inhibition,[2]; at 100.0 µM,99% (active)
same,growth inhibition,[8]; at 1.2 µM,-5% (inactive)
same,growth inhibition,[8]; at 3.7 µM,7% (inactive)
same,growth inhibition,[8]; at 11.0 µM,92% (active)
same,growth inhibition,[8]; at 33.0 µM,99% (active)
same,growth inhibition,[8]; at 100.0 µM,99% (active)
same,growth inhibition,[3]; [14],58% (inactive)
same,growth inhibition,[3]; [15],99% (active)
same,growth inhibition,[3]; at 50.0 µM,98.6% (active)
same,growth inhibition,[9]; at 1.2 µM,-12% (inactive)
same,growth inhibition,[9]; at 3.7 µM,-11% (inactive)
same,growth inhibition,[9]; at 11.0 µM,14% (inactive)
same,growth inhibition,[9]; at 33.0 µM,80% (active)
same,growth inhibition,[9]; at 100.0 µM,98% (active)
same,growth inhibition,[4]; [14],-1% (inactive)
same,growth inhibition,[4]; [15],98% (active)
same,growth inhibition,[4]; at 50.0 µM,93.4% (active)
same,growth inhibition,[5]; at 1.2 µM,1% (inactive)
same,growth inhibition,[5]; at 3.7 µM,22% (inactive)
same,growth inhibition,[5]; [14],37% (inactive)
same,growth inhibition,[5]; at 11.0 µM,85% (active)
same,growth inhibition,[5]; at 33.0 µM,93% (active)
same,growth inhibition,[5]; [15],98% (active)
same,growth inhibition,[5]; at 50.0 µM,98.5% (active)
same,growth inhibition,[5]; at 100.0 µM,99% (active)
same,growth inhibition,[10]; at 1.2 µM,0% (inactive)
same,growth inhibition,[10]; at 3.7 µM,17% (inactive)
same,growth inhibition,[10]; at 11.0 µM,87% (active)
same,growth inhibition,[10]; at 33.0 µM,97% (active)
same,growth inhibition,[10]; at 100.0 µM,99% (active)
same,growth inhibition,[11]; at 1.2 µM,-1% (inactive)
same,growth inhibition,[11]; at 3.7 µM,10% (inactive)
same,growth inhibition,[11]; at 11.0 µM,88% (active)
same,growth inhibition,[11]; at 33.0 µM,99% (active)
same,growth inhibition,[11]; at 100.0 µM,99% (active)
same,growth inhibition,[12]; at 1.2 µM,3% (inactive)
same,growth inhibition,[12]; at 3.7 µM,24% (inactive)
same,growth inhibition,[12]; at 11.0 µM,91% (active)
same,growth inhibition,[12]; at 33.0 µM,98% (active)
same,growth inhibition,[12]; at 100.0 µM,99% (active)
same,growth inhibition,[6]; [14],44% (inactive)
same,growth inhibition,[6]; [15],98% (active)
same,growth inhibition,[6]; at 50.0 µM,98.6% (active)
same,growth inhibition,[13]; at 1.2 µM,4% (inactive)
same,growth inhibition,[13]; at 3.7 µM,34% (inactive)
same,growth inhibition,[13]; at 11.0 µM,93% (active)
same,growth inhibition,[13]; at 33.0 µM,98% (active)
same,growth inhibition,[13]; at 100.0 µM,98% (active)
Cc1cc(N=Nc2ccccc2C)ccc1N,growth inhibition,[1]; [14],34% (inactive) and 23% (inactive)
same,growth inhibition,[1]; [15],44% (inactive) and 96% (active)
same,growth inhibition,[1]; at 50.0 µM,91.4% (active) and 88.5% (active)
same,growth inhibition,[2]; [14],46% (inactive) and 23% (inactive)
same,growth inhibition,[2]; [15],52% (inactive) and 99% (active)
same,growth inhibition,[2]; at 50.0 µM,93% (active) and 91.7% (active)
same,growth inhibition,[3]; [14],-4% (inactive) and 31% (inactive)
same,growth inhibition,[3]; [15],99% (active) and 96% (active)
same,growth inhibition,[3]; at 50.0 µM,93.5% (active) and 89.3% (active)
same,growth inhibition,[4]; [14],41% (inactive) and 20% (inactive)
same,growth inhibition,[4]; [15],98% (active) and 96% (active)
same,growth inhibition,[4]; at 50.0 µM,91.1% (active) and 91.5% (active)
same,growth inhibition,[5]; [14],12% (inactive) and 41% (inactive)
same,growth inhibition,[5]; [15],97% (active) and 99% (active)
same,growth inhibition,[5]; at 50.0 µM,91.5% (active) and 90% (active)
same,growth inhibition,[10]; at 1.2 µM,2% (inactive)
same,growth inhibition,[10]; at 3.7 µM,-7% (inactive)
same,growth inhibition,[10]; at 11.0 µM,4% (inactive)
same,growth inhibition,[10]; at 33.0 µM,96% (active)
same,growth inhibition,[10]; at 100.0 µM,99% (active)
same,growth inhibition,[6]; [14],32% (inactive) and 35% (inactive)
same,growth inhibition,[6]; [15],38% (inactive) and 97% (active)
same,growth inhibition,[6]; at 50.0 µM,90.8% (active) and 91.9% (active)
CN(CCC(N)CC(=O)NC1C=CC(n2ccc(N)nc2=O)OC1C(=O)O)C(=N)N (centres undefined),growth inhibition,[1]; [14],48% (inactive)
same,growth inhibition,[1]; [15],95% (active)
same,growth inhibition,[1]; at 50.0 µM,91.8% (active)
same,growth inhibition,[2]; [14],86% (active)
same,growth inhibition,[2]; [15],98% (active)
same,growth inhibition,[2]; at 50.0 µM,92.8% (active) and 93.4% (active)
same,growth inhibition,[3]; [14],42% (inactive)
same,growth inhibition,[3]; [15],90% (active)
same,growth inhibition,[3]; at 50.0 µM,90.9% (active)
same,growth inhibition,[4]; [14],88% (active)
same,growth inhibition,[4]; [15],97% (active)
same,growth inhibition,[4]; at 50.0 µM,90% (active) and 90.2% (active)
same,growth inhibition,[5]; [14],68% (inactive)
same,growth inhibition,[5]; [15],96% (active)
same,growth inhibition,[5]; at 50.0 µM,91% (active) and 92% (active)
same,growth inhibition,[6]; [14],72% (active)
same,growth inhibition,[6]; [15],97% (active)
same,growth inhibition,[6]; at 50.0 µM,90.6% (active) and 90.7% (active)
C[As](C)SCC1OC2OC(C)(C)OC2C2OC(C)(C)OC12 (centres undefined),growth inhibition,[1]; [14],28% (inactive)
same,growth inhibition,[1]; [15],97% (active)
same,growth inhibition,[1]; at 50.0 µM,91.5% (active)
same,growth inhibition,[2]; [14],21% (inactive)
same,growth inhibition,[2]; [15],99% (active)
same,growth inhibition,[2]; at 50.0 µM,92.2% (active)
same,growth inhibition,[3]; [14],45% (inactive)
same,growth inhibition,[3]; [15],83% (active)
same,growth inhibition,[3]; at 50.0 µM,92.5% (active)
same,growth inhibition,[4]; [14],48% (inactive)
same,growth inhibition,[4]; [15],73% (active)
same,growth inhibition,[4]; at 50.0 µM,90.1% (active)
same,growth inhibition,[5]; [14],44% (inactive)
same,growth inhibition,[5]; [15],99% (active)
same,growth inhibition,[5]; at 50.0 µM,91.5% (active)
same,growth inhibition,[6]; [14],24% (inactive)
same,growth inhibition,[6]; [15],96% (active)
same,growth inhibition,[6]; at 50.0 µM,90.2% (active)
